# High-throughput results (PubChem)
# Shiga inhibitor = inhibitors of Shiga toxin in Vero cells; Vero cells, Shiga toxin protein synthesis inhibition reporter; inhibition, % at 38.7 µM; hit rate 9.2% among 290,000; in the data active = inhibition mostly above about 28%, no sharp cut-off; inactive = mostly below about 43%; note: 0% is about no effect
# CHX counter = counter-screen for Shiga toxin inhibitors: cycloheximide protein synthesis inhibition | cell reporter, cycloheximide protein synthesis inhibition counterscreen | hit rate 12% among 300,000 | max response, %; in the data active = max response mostly above about 13%, no sharp cut-off; inactive = mostly below about 14%; note: read at 38.3 µM for the half of the compounds with a filed dose; 0% is about no effect
# AMA1-RON2 inh = inhibitors of Plasmodium falciparum AMA1-RON2 interaction; AlphaScreen AMA1-biotinylated RON2 peptide binding; hit rate 0.2% among 360,000; Potency, µM (doses to about 58.2 µM), for the others: at the top dose activity change, negative = inhibition, usual class: inhibitors;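 note: potency is the fitted concentration of half-maximal effect; 0% = vehicle wells and -100% = peptide control; nearly all actives have a fitted effect of over 45% in size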
#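 AMA1 (3D7) with his tag at 25 nM final met compounds first, then biotinylated RON2 peptide at 25 nM; detection used donor plus acceptor beads, 10 µg/mL apiece, read by AlphaScreen after 30 min at room temperature.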
# Pf growth 48h = inhibits P. falciparum growth in the first generation, 48 h; P. falciparum luciferase growth in erythrocytes, 48 h; Potency, µM (series often up to 28.7 µM), without a hit: at the top dose activity change, negative = inhibition, actives largely listed as inhibitors; AID 504832; hit rate 5.9% among 310,000; note: potency is the fitted concentration of half-maximal effect; % is set by controls: 0 for no effect and ±100 for the full control effect
#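 First compound was added to culture medium, then infected red cells at 0.1% parasitemia and 2% hematocrit (final). After incubation at 37 C under 5% CO2, luciferase detection reagent was dispensed and light output recorded.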
# SARS PLpro yeast = inhibitors of SARS-CoV papain-like protease in yeast; hit rate 0.19% among 330,000; AID 485353; S. cerevisiae expressing SARS-CoV PLpro, growth rescue; Potency, µM (highest dose often 32.9 µM), for inactives: top-dose activity, positive = growth rescue, actives largely listed as activators; calls by dose curve; note: potency is the fitted concentration of half-maximal effect; 0% is about no effect; nearly all actives have a fitted effect of over 55% in size
# Pf growth 96h = P. falciparum growth inhibition at 96 hours; P. falciparum luciferase reporter growth, 96 h; Potency, µM (series often up to 28.7 µM), inactives show at the top dose activity change, negative = inhibition, actives largely listed as inhibitors; hit rate 6.9% among 320,000; AID 504834; note: potency is the fitted concentration of half-maximal effect; % is set by controls: 0 for no effect and ±100 for the full control effect
#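 P. falciparum expressing integrated firefly luciferase, in erythrocytes at 2% hematocrit, 0.05% parasitemia, incubated with compounds 96 h at 37 C, 5% CO2. Growth inhibition read as loss of luminescence; two-generation exposure targets delayed-death apicoplast inhibitors.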
# * hit, by the source's call; ? = inconclusive; nt = no result given; + = active, no number; [ ] = dose if it differs, or a comment. In the library only some 19% were active in any assay of this set; here they are far more common. Unless noted, calls come from the whole dose curve; as a rule, active = well fitted curve in the direction sought with a large enough effect; inconclusive = small, poorly fitted or top-dose-only effect, or another doubt; inactive = no such curve, though single readings can be large; an effect the other way counts as inactive or inconclusive.
SMILES,Shiga inhibitor,CHX counter,AMA1-RON2 inh,Pf growth 48h,SARS PLpro yeast,Pf growth 96h
O=C(NC1=NCCS1)c1ccc(Br)s1,57,40,3%,nt,-2%,174%
CC(C)OCCCN1CN(S(=O)(=O)c2cccc(Cl)c2)c2nc3ccccc3nc21,38*,22*,-2%,?,3%,9.3µM*
Cc1ccc(OCCCC(=O)Nc2cc(S(=O)(=O)N3CCOCC3)ccc2N2CCOCC2)cc1,nt,nt,13%,10µM*,-4%,-30%
Cc1ccc(S(=O)(=O)N(C)CCCC(=O)N2CCN(c3ccccn3)CC2)cc1,16,-2,-13%,13µM*,?,nt
C/C(=N/NS(=O)(=O)c1cc(C)ccc1C)c1ccncc1,-9,1,-13%,-10%,-1%,12µM*
Nc1c(S(=O)(=O)c2cc(Cl)ccc2Cl)c2nc3ccccc3nc2n1CCN1CCOCC1,-16,-4,3%,13µM*,-9%,nt
CC1CCN(C(=O)c2[nH]c(C(F)(F)F)nc2-c2ccccc2)CC1,nt,nt,-27%,nt,nt,nt
COc1ccc(-c2cnc(SCC(=O)Nc3nc(C(C)(C)C)cs3)n2Cc2ccco2)cc1,12,9,-29%,13µM*,-16%,?
CCCOc1ccc(Oc2nc(-c3ccncc3)nc3ccccc23)cc1,-4,1,23%,1.3µM*,0%,1µM*
O=C(CN1CCOCC1)NN=Cc1ccc([N+](=O)[O-])o1,nt,nt,2%,nt,nt,nt
Cc1ccc(S(=O)(=O)c2cnc3cc(C)nn3c2N)cc1,-15,0,2%,215%,2%,5.9µM*
O=C(Nc1ccccc1O)c1ccc(NC(=O)C2CC2)cc1,83*,39*,12%,2.1µM*,-7%,55%
CCOC(=O)CNC(=O)CSc1nc(-c2ccc(OC)cc2)ns1,34,20,-8%,32%,-1%,133%
COc1ccc2nc(SCc3ccccc3C)nc(C)c2c1,0,12*,38%,20%,-13%,?
CCOC(=O)Nc1nc(-c2ccccc2)c(C(=O)c2ccccc2)s1,-4,2,-1%,nt,18%,?
CCc1nccn1CCC(=O)NC1CC(C)(C)Cc2c1cnn2-c1cccc(F)c1 (stereo not drawn),-2,1,2%,53%,8%,-6%
CCOC(=O)c1c(C)oc2c1cc(O)c1ccccc12,108*,35*,-7%,120%,3%,-2%
Cc1ccccc1-c1cnc(C(O)c2ccc(-c3ccccc3)cc2)[nH]1 (stereo not drawn),nt,nt,0%,nt,nt,nt
CCOC(=O)C1=C(CSc2nc(-c3ccccc3)ccc2C#N)OC(N)=C(C#N)C1c1ccc(OC)cc1 (stereo not drawn),63,63*,2%,?,0%,?
COc1ccc(CC(=O)Nc2cccc(SC)c2)cc1OC,8,6,8%,-4%,1%,-12%
CCOC(=O)C1CCCN(Cc2ccc(OC)c(OCc3ccccc3)c2)C1 (stereo not drawn),-5,-2,-8%,1%,5%,?
CCN(c1ccc(NS(=O)(=O)c2cc(Cl)ccc2Cl)cc1)C(C)C,-5,-4,?,-5%,-10%,16%
CCC(=O)NC[C@H](Cc1ccc(OCCc2nc(-c3ccccc3)oc2C)cc1)N/C(C)=C\C(=O)c1ccc(C(F)(F)F)cc1,15,11,nt,nt,nt,nt
CCN(CC)CCNC(=O)c1ccc(NC(=O)c2cn(-c3ccc(F)cc3)nc2-c2cccc(OC)c2)cc1,3,-2,-9%,1.9µM*,-5%,1µM*
COc1ccccc1-c1nnc(SCC(=O)Nc2ccc(Cl)cc2Cl)o1,9,-1,24%,6%,-5%,35%
CCC(=O)Nc1nc2cc(OC)ccc2s1,183*,55*,-4%,241%,1%,-17%
Cn1c(C(=O)NC2CCCCCC2)cc2c(=O)n(C)c3ccccc3c21,15,-3,-1%,nt,-3%,-8%
COc1cc(OC)cc(-c2c(-c3cccs3)c3cc(Br)ccc3n2C)c1,nt,nt,-1%,?,-18%,?
Cc1ccc(-c2nnc3ccc(SCC(=O)Nc4cc(C)on4)nn23)cc1,-23,-3,4%,?,10%,-28%
COCCNc1oc(/C=C/c2ccc(F)cc2)nc1S(=O)(=O)c1ccccc1,8,16,14%,?,-4%,?
